The values that follow come from PubChem BioAssay.

A short description of assay [1]: A549 cell viability effects, profiling panel, calcein-AM fluorescence, 48 h, basal (AID 1162). The following applies: higher = more signal.
Assay [2] in a line: adipocyte viability effects, profiling panel, cell-based, 3T3-L1 adipocytes, calcein-AM fluorescence, 48 h, basal (AID 1163). The conditions noted are these: 3T3-L1 adipocytes viability, higher = more signal.
A short description of assay [3]: HepG2 cell viability effects, profiling panel, calcein-AM fluorescence, 48 h, basal (AID 1164). The conditions noted are these: higher = more signal.
A short description of assay [4]: MM1S cell viability effects, profiling panel, calcein-AM fluorescence, 48 h, basal (AID 1165).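 Also: viability of MM1S multiple myeloma cells under basal unstimulated conditions.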 The following applies: higher = more signal.
Assay [5] is described as follows: basal RPMI8226 viability, no added stimulus, profiling panel, cell-based, calcein-AM fluorescence, 48 h, PK04 Diversity Set (AID 1166).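 Also: cells grown under basal conditions without added stimulus.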 The following applies: RPMI8226 myeloma viability, higher = more signal.
A short description of assay [6]: basal HepG2 mitochondrial membrane potential changes, profiling panel, cell-based, JC-1 fluorescence, 24 h, 100 nL compound (AID 1167). The following applies: higher = more signal.
A short description of assay [7]: basal 3T3-L1 adipocyte mitochondrial potential changes, profiling panel, cell-based, JC-1 fluorescence, 3T3-L1 adipocytes, 24 h, 100 nL compound (AID 1168). The conditions noted are these: JC-1 mitochondrial fluorescence, higher = more signal, called active from +8 up or from −8 down.
Assay [8] is described as follows: basal RPMI8226 mitochondrial membrane potential changes, profiling panel, cell-based, JC-1 fluorescence, 24 h, 100 nL compound (AID 1169). The conditions noted are these: RPMI8226 myeloma, JC-1 mitochondrial potential fluorescence, higher = more signal.
Assay [9] in a line: basal MM1S mitochondrial membrane potential changes, profiling panel, cell-based, JC-1 fluorescence, 24 h, 100 nL compound (AID 1170). The conditions noted are these: higher = more signal.
The nature of assay [10]: A549 lung cancer cell viability effects, profiling panel, resazurin fluorescence, 24 h, PK04 Diversity Set (AID 1171). The following applies: higher = more signal, called active from +8 up or from −8 down.

Activity calls are given as the source filed them.
Also: test concentration not given here.

For the compound `C[C@H]1CC[C@H]2C(=O)OC(COc3ccc(C(C)(C)C)cc3)CN2[C@@H]1c1ccc(Br)cc1` (stereo not given in full), the z-score in [1] is 2.19; in [2], 0.193; in assay [3] it was 0.349; in [4], 0.793; in assay [5], 0.253; in [6], 0.745. Further, the z-score in assay [7] was -0.414 (inactive); in assay [8], 0.566; in assay [9], 0.855; in assay [10], 0.479 (inactive).
`C#CCCCON=C1C[C@@H](O)[C@@H](O)[C@@H]2[C@@H]3C(=O)N([C@@H](C)c4ccccc4)C(=O)[C@@H]3CC[C@@H]12`: the z-score was 0.241 in [1]; -0.532 in assay [2]; -0.47 in assay [3]; -0.597 in [4]; -0.337 in [5]; -0.998 in [6]. Besides, the z-score in assay [7] was -0.377 (inactive); in assay [8] it was 0.462; in assay [9], -0.968; in [10], -0.378 (inactive).
For the compound `C[C@@H]1C=CCC(=O)OC[C@H](C)C(=O)N[C@@H](Cc2ccccc2)C(=O)OC1`, the z-score in [1] was -0.88; in assay [2], 2.49; in [3] it was 0.499; in [4], -0.295; in assay [5], -0.371; in assay [6] it was 0.662. Also, the z-score is 0.55 (inactive) in assay [7], 0.803 in assay [8], 0.382 in [9] and 0.168 (inactive) in assay [10].
Turning to `O=C1[C@H]2CCn3c(=O)n(-c4ccccc4)c(=O)n3[C@H]2[C@H](O)[C@@H]2O[C@H]12`, the z-score in assay [1] is 0.0313; in assay [2] it was -0.226; in assay [3] it was -0.352; in assay [4] it was -1.32; in [5], -0.19; in assay [6], -0.237. Also, the z-score in assay [7] was -0.169 (inactive); in assay [8], -0.104; in [9] it was -0.351; in [10], -0.331 (inactive).
With `O=C1[C@H]2[C@H]3[C@H](O)[C@H](O)CC(=NOC[C@@H](O)COCc4ccco4)[C@@H]3CC[C@H]2C(=O)N1c1cccc(Oc2ccccc2)c1`, the z-score was -0.382 in assay [1]; -0.454 in assay [2]; -1.19 in assay [3]; -0.163 in [4]; 0.0958 in [5]; -0.0749 in [6]. Besides, the z-score in assay [7] was -0.785 (inactive); in assay [8] it was 0.688; in assay [9], -0.105; in assay [10] it was 0.0561 (inactive).
In the case of `CC(CCN1CCCc2nc(C)c(C)cc21)=NO[C@@H](C)c1cn([C@H](CO)Cc2ccccc2)nn1`, the z-score in [1] was 1.11; in [2], -0.189; in assay [3], -0.136; in assay [4], 0.33; in assay [5], 0.049; in assay [6], 0.38. In addition, the z-score in assay [7] was 0.733 (inactive); in [8], -0.0733; in assay [9], -0.762; in assay [10], -0.131 (inactive).
With `COC(=O)[C@H](C)NC(=O)CCC1CC(OC(=O)NCc2cccc3ccccc23)CC2(CCCC(COC(=O)NCCc3ccccc3OC)O2)O1` (stereo not given in full), the z-score is -0.932 in assay [1]; -1.02 in assay [2]; -1.44 in assay [3]; -3.38 in [4]; -1.79 in assay [5]; -0.525 in assay [6]. In addition, the z-score is -0.309 (inactive) in assay [7], 0.179 in [8], -1.33 in [9] and 0.642 (inactive) in assay [10].
In the case of `COCOc1ccc(Br)cc1C(=O)C=Cc1ccc2c(c1)OCO2`, the z-score was -0.206 in assay [1]; -0.342 in [2]; -2.2 in [3]; -3.48 in assay [4]; -3.81 in [5]; 1.28 in assay [6]. The z-score in assay [7] was 0.0274 (inactive); in assay [8], -1.12; in [9] it was -2.71; in assay [10], -1.56 (inactive).
Regarding `CCN(CC)CC(O)CN1CCCCc2nc(C)c(C)cc21` (stereo not given), the z-score in assay [1] is -0.0127; in assay [2], -0.054; in assay [3], 0.776; in assay [4], 0.288; in [5], 0.378; in assay [6], 0.68. Moreover, the z-score is 0.109 (inactive) in assay [7], 0.316 in assay [8], -0.989 in [9] and 0.985 (inactive) in assay [10].
With `O=C1[C@H]2[C@H]3[C@H](O)[C@H](O)CC(=NO[C@@H]4O[C@H](CO)[C@@H](O)[C@H](O)[C@H]4O)[C@@H]3CC[C@H]2C(=O)N1C[C@@H]1CCCO1`, the z-score in assay [1] was -0.863; in [2] it was -0.0334; in assay [3] it was -0.618; in assay [4] it was -0.0584; in [5], -2.03; in assay [6], -0.42. Besides, the z-score in assay [7] is -0.0322 (inactive); in assay [8], 0.0485; in assay [9] it was -1.16; in assay [10], 0.226 (inactive).
As to `O=C1C[C@@H](O)[C@@H](O)[C@@H]2[C@@H]3C(=O)N(c4ccc(F)cc4F)C(=O)[C@@H]3CC[C@H]12`, the z-score was -0.529 in assay [1]; 1.42 in assay [2]; 0.0181 in [3]; -0.141 in [4]; -0.0202 in assay [5]; -0.541 in assay [6]. Besides, the z-score in assay [7] is -0.922 (inactive); in assay [8] it was 0.0715; in assay [9] it was 0.448; in assay [10], -0.715 (inactive).
On to `COc1ccc(COC(=O)NN=C2C[C@@H](O)[C@@H](O)[C@@H]3[C@@H]4C(=O)N(Cc5ccc6c(c5)OCO6)C(=O)[C@@H]4CC[C@H]23)cc1`, for which the z-score in [1] was -0.0897; in [2], -0.243; in assay [3], 0.53; in assay [4] it was 0.311; in assay [5] it was -0.0157; in [6], 0.301. Further, the z-score in assay [7] is -0.339 (inactive); in [8], 0.0307; in assay [9], -0.825; in assay [10] it was -0.0129 (inactive).
`COc1ccc(COC(=O)NN=C2C[C@@H](O)[C@@H](O)[C@@H]3[C@@H]4C(=O)N([C@@H](C)c5ccccc5)C(=O)[C@@H]4CC[C@@H]23)cc1`: the z-score in assay [1] is -0.173; in [2], 0.0685; in assay [3], -0.966; in [4], 0.434; in assay [5] it was -1.26; in [6] it was -0.697. In addition, the z-score in assay [7] was -0.132 (inactive); in [8], -0.189; in assay [9], -0.369; in [10], 0.0487 (inactive).
`CCOC(=O)CCN1C(=O)[C@H]2[C@H]3[C@H](O)[C@H](O)CC(=O)[C@@H]3CC[C@H]2C1=O`: the z-score is -0.856 in [1]; 0.314 in assay [2]; -0.0609 in assay [3]; -0.885 in [4]; 0.456 in [5]; -0.385 in [6]. Besides, the z-score in assay [7] is -0.368 (inactive); in assay [8] it was -0.798; in assay [9], 0.325; in [10], 0.699 (inactive).
